Experimental data taken from article PMC8159961, “Exploring protein hotspots by optimized fragment pharmacophores” (Nature Communications, 2021).

These compounds were tested against 5-HT1A receptor (human, UniProt P08908) (assay: primary screen, binary call; higher = more effect of the substance). Details: 10 µM; call rule not given here.
Set-up: hit call from the mean of at least two separate experiments
Procedure: GPCR radioligand binding assays were performed in HEK293 cells with stable expression of human 5-HT1A, 5-HT6, and 5-HT7b receptors (prepared with the use of Lipofectamine 2000). Non-specific binding was defined with 10 µM of 5-HT in 5-HT1AR and 5-HT7R binding experiments, whereas 10 µM of mianserin was used in 5-HT6R assays, respectively. Each compound was tested at 10 µM concentration. Results were expressed as means of at least two separate experiments.

Sequence of 5-HT1A receptor (P08908 whole entry, looked up): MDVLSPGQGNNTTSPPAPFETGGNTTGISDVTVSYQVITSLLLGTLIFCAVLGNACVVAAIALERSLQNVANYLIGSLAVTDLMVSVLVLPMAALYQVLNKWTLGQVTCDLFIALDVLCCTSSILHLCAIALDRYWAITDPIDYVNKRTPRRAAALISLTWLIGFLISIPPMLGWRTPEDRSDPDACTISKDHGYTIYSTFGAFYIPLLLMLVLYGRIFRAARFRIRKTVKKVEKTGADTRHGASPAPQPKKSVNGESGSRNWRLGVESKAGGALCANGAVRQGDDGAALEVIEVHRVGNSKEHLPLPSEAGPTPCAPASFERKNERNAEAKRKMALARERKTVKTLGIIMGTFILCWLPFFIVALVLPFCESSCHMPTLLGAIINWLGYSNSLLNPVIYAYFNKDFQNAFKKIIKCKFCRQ

5-HT1, inactive:
Fc1ccc(CC2CCCNC2)cc1 (centres unmarked) 0
Cc1cnc(C(F)(F)F)cn1 0
Cn1c(CO)nc2ccccc21 0
COC(=O)c1c(C)nc(C2CC2)[nH]c1=O 0
FC1(F)CNCC(F)(F)O1 0
CCc1nccn1CC(=O)O 0
Nc1nnc(-c2cccs2)[nH]1 0
c1ccc(Nc2nncs2)cc1 0
CC(=O)c1ccc2c(c1)CNCC2 0
c1cnc2c(c1)NCCC2 0

5-HT1, active:
COc1ccccc1CC1CCNCC1.Cl 1
